The structures appear in SMILES notation. Structures can show the parent of a compound that is named as a salt.

Chain of PARP1 L713F-nLuc biosensor (HCT116) (P09874 whole entry L713F, looked up): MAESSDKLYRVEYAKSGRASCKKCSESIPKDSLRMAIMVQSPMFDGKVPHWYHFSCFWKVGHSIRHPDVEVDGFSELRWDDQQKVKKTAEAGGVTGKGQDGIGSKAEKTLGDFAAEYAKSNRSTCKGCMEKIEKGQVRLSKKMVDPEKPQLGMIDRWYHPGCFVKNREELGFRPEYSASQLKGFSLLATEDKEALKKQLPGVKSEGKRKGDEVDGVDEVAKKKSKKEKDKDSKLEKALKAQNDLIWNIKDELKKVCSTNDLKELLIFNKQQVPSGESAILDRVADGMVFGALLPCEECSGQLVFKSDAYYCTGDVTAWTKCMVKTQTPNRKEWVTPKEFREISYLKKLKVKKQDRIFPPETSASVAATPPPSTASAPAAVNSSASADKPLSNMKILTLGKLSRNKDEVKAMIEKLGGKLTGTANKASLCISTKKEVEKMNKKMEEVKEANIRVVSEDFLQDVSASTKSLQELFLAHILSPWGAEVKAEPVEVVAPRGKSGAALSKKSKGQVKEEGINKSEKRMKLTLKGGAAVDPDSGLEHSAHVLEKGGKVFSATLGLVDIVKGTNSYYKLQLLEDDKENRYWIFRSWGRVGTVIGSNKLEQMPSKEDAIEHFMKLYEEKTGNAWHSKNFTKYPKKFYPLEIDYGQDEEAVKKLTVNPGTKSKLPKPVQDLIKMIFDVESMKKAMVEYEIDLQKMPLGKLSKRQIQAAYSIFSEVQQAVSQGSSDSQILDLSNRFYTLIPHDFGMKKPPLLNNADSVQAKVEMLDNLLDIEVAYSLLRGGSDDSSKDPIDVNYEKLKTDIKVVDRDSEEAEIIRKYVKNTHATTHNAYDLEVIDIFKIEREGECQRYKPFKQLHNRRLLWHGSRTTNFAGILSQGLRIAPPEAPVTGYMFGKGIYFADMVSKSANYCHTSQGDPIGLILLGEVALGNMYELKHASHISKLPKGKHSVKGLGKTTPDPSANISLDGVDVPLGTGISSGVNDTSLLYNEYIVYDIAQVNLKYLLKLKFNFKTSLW

The test has as its target PARP1 L713F-nLuc biosensor (HCT116) (UniProt P09874). Put plainly: PARP1 L713F-nLuc/akaLuc ratio relative to DMSO control (biosensor stabilization) (fold change); higher = more PARP1 biosensor stabilization (target engagement / stabilizer), active = hit call of the paper. Conditions: stock concentration (mM; final µM = stock mM x 1): 10; 24 h;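 active = log2 fold change beyond 2 SD from the library mean after excluding viability outliers; inactive = within 2 SD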.
Consider `COc1cc(C(=O)N2CC[C@@H](O)[C@@H](N)C2)cc2nc(-c3cc4ccccc4n3CC3CC3)n(C)c12` [GSK484 (hydrochloride)], for which the “PARP1 L713F-nLuc/akaLuc ratio” value is 1.09 (inactive). As for `c1cncc(C2Nc3ccccc3-n3cccc32)c1` (centres undefined), the figure is 0.887 (inactive); as for `CCN1CCN(C(=O)Cc2ccc(Nc3ncc(F)c(Nc4ccc(C(=O)Nc5ccccc5Cl)cc4)n3)cc2)CC1`, 1.15 (inactive); as for `CC(=O)O[C@H]1[C@H]2[C@@H](OC(=O)Cc3ccccc3)[C@@H](C)C[C@]2(OC(C)=O)C(=O)/C(C)=C/[C@@H]2[C@H](CC[C@@]13CO3)C2(C)C` [Euphorbiasteroid], 0.646 (inactive). For `CCCC(=O)O[C@@H]1[C@@H](C)[C@@]2(O)[C@@H](C=C(CO)C[C@]3(O)C(=O)C(C)=C[C@@H]23)[C@@H]2C(C)(C)[C@]12OC(=O)CCC` [Phorbol 12,13-dibutyrate], the “PARP1 L713F-nLuc/akaLuc ratio” value was 1.36 (inactive). As for `C[C@@H]1C(=O)O[C@H]2[C@H](O)[C@@]34O[C@@H]5OC(=O)[C@H](O)[C@@]56[C@H](C(C)(C)C)[C@H](O)C(OC3=O)[C@]64[C@@]12O` (some centres undefined) [Ginkgolide C], the figure is 0.961 (inactive); as for `Cn1cc(C2=C(c3cn(C4CCN(Cc5ccccn5)CC4)c4ccccc34)C(=O)NC2=O)c2ccccc21` [Enzastaurin], 0.72 (inactive); as for `COc1c2c3c4c(c(OC)c(=O)c5c(O)cc(OC)c(c6c(OC)cc(O)c(c1=O)c63)c54)[C@@H](C(C)=O)[C@@](C)(O)C2` [Hypocrellin A], 0.849 (inactive). As for `C[C@H](CCC(=O)O)C[C@H](C)C[C@H](C)C(=O)/C=C(\O)[C@H](C)C[C@H](C)C/C=C/[C@@H](C)[C@@H](O)[C@@H](C)[C@@H](O)C[C@@H]1CC[C@@](C)([C@H]2CC[C@@](C)([C@@H](C)O)O2)O1` [Ionomycin (calcium)], the figure is 0.727 (inactive). Regarding `O=C(O)CNC(=O)c1c(O)c2ccccc2n(Cc2ccccc2)c1=O`, the “PARP1 L713F-nLuc/akaLuc ratio” value is 1.76 (inactive). As to `C/C=C(/C)C(=O)O[C@H]1[C@@H]2[C@H](C)C(=O)O[C@@H]2C[C@@H](C)[C@@H]2C=CC(=O)[C@]21C` [Brevilin A], the “PARP1 L713F-nLuc/akaLuc ratio” value was 1.47 (inactive). In the case of `COc1ccc2c(c[n+](C)c3c4cc5c(cc4ccc23)OCO5)c1OC` [Chelerythrine (chloride)], the “PARP1 L713F-nLuc/akaLuc ratio” value was 0.843 (inactive). Next, `C=C1C[C@@H]2[C@H](CC[C@]3(C)C(=O)CC[C@@H]23)[C@@]2(C)C=CC(=O)C=C12` [Exemestane]: 1 (inactive); `COc1ccc2c(c1)C(c1ccc(Cl)cc1)=N[C@@H](CC(=O)O)c1nnc(C)n1-2` [I-BET762 carboxylic acid]: 0.834 (inactive); `O=C(O)CNC(=O)C1C(=O)N(C2CCCCC2)C(=O)N(C2CCCCC2)C1=O` [Daprodustat]: 0.831 (inactive).

`O=C(NO)c1cnc(NC2(c3ccccc3)CCC(F)(F)CC2)nc1`: the “PARP1 L713F-nLuc/akaLuc ratio” value was 5.69 (active). As for `Cn1cc(C2=C(c3cn(C4CCN(Cc5ccccn5)CC4)c4ccccc34)C(=O)NC2=O)c2ccccc21`, the figure is 1.12 (inactive); as for `CC[C@@]1(O)C(=O)OCc2c1cc1n(c2=O)Cc2cc3ccccc3nc2-1` [Camptothecin], 0.495 (inactive).

For `CC[C@@H](C(N)=O)N1CCCC1=O` [Levetiracetam], the “PARP1 L713F-nLuc/akaLuc ratio” value was 1.19 (inactive). Next, `CCC1(c2ccc(N)cc2)CCC(=O)NC1=O` (centres undefined) [Aminoglutethimide]: 0.862 (inactive); `Clc1ccc2c(N3CCNCC3)ccnc2c1` [7-Chloro-4-(piperazin-1-yl)quinoline]: 0.933 (inactive); `O=C(NO)c1cnc(NC2(c3cccc(F)c3)CCCCC2)nc1`: 0.756 (inactive). Next, `Cc1cc(O)cc(C)c1C=C1C(=O)N(Cc2ccccc2)C(=O)N(Cc2ccccc2)C1=O`: 1.52 (inactive); `c1ccc([C@@H]2C[C@H]2NC2CCNCC2)cc1` [GSK-LSD1 (dihydrochloride)]: 0.955 (inactive).

For `CN(C)NC(=O)CCC(=O)O` [Daminozide], the “PARP1 L713F-nLuc/akaLuc ratio” value was 0.786 (inactive).

As to `CC(O)(CS(=O)(=O)c1ccc(F)cc1)C(=O)Nc1ccc(C#N)c(C(F)(F)F)c1` (centres undefined) [Bicalutamide], the “PARP1 L713F-nLuc/akaLuc ratio” value was 0.786 (inactive). As to `NCCCNCCSP(=O)(O)O` [Amifostine], the “PARP1 L713F-nLuc/akaLuc ratio” value is 1.22 (inactive). As for `CCc1c(C(=O)C(N)=O)c2c(OCC(=O)O)cccc2n1Cc1ccccc1`, the figure is 0.845 (inactive).

With `COCC1(CO)C(=O)C2CCN1CC2` (centres undefined), the “PARP1 L713F-nLuc/akaLuc ratio” value is 1.09 (inactive).

The record behind these values is the supplement of paper PMC11624193, “Coupling cellular drug-target engagement to downstream pharmacology with CeTEAM” (Nature Communications, 2024).
